# Source: PubChem BioAssay (NCI)
# This is part of a sample that, as a whole, favours compounds with a hit. Of some 83,000 tested, about 20% had one in any assay.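 A percent growth of 40 corresponds to 60% growth inhibition; 0 means no net growth; -100 means all cells died. Active threshold: below 10.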 Values without a mark were called inactive. Activity calls are given as the source filed them.
# Key:
# Test in all cases: NCI-60 one-dose screen, 48 h (100 = growth as untreated, 0 = no growth, -100 = all killed)
# Conditions in all cases: 10 µM unless noted
# DU-145 prostate = tested on: DU-145 prostate
# K-562 leukemia = tested on: K-562 leukemia
# MALME-3M melanoma = tested on: MALME-3M melanoma
# MDA-MB-231 breast = tested on: MDA-MB-231 breast
# RXF 393 renal = tested on: RXF 393 renal
# SF-268 CNS = tested on: SF-268 CNS
# SF-295 CNS = tested on: SF-295 CNS
# SF-539 CNS = tested on: SF-539 CNS
# UACC-257 melanoma = tested on: UACC-257 melanoma
# M14 melanoma = tested on: M14 melanoma
SMILES,growth (DU-145 prostate),growth (K-562 leukemia),growth (MALME-3M melanoma),growth (MDA-MB-231 breast),growth (RXF 393 renal),growth (SF-268 CNS),growth (SF-295 CNS),growth (SF-539 CNS),growth (UACC-257 melanoma),growth (M14 melanoma)
O=c1[nH]nc(-c2ccccc2)c2sc3ncc(-c4ccc(Br)cc4)n3c12,28.6%,16.1%,52.4%,69.1%,57.9%,51%,48.9%,41.3%,66%,42.3%
COc1cc(C=O)ccc1OC1OC(COC(C)=O)C(OC(C)=O)C(OC(C)=O)C1OC(C)=O (stereo not given),107%,116%,102%,101%,103%,99.2%,102%,96.7%,101%,96.6%
CCOC(=O)Oc1c(OC)cc(C(=O)c2ccc(OC)c(O)c2OC)cc1OC,13.8%,10.8%,49.1%,30.8%,-10.1% (active),48.7%,22.6%,-15.7% (active),47.3%,-9.21% (active)
Cc1cc(C(=O)/C=C/c2ccc[nH]2)ccc1-n1ccc(C(F)(F)F)n1,96%,53.3%,94.7%,30.6%,21.2%,49.1%,85%,13.5%,97.4%,90.5%
CCN1CCN(CCNc2nccc(-c3c(-c4cccc(OC)c4)nc4occn34)n2)S1(=O)=O,104%,7.02% (active),6.12% (active),87.7%,94.4%,102%,101%,104%,52.7%,40%
COc1ccc2[nH]c(=O)c(CN3CCN(c4nccc(-c5ccc(Cl)cc5)n4)CC3)cc2c1,98.9%,70.4%,92.9%,85%,90.3%,90.5%,98.4%,89.8%,82.6%,102%
C=C(C)[C@@H]1CC[C@]2(CN)CC[C@]3(C)[C@H](CC[C@@H]4[C@@]5(C)CCCNC(C)(C)[C@@H]5CC[C@]43C)[C@@H]12,-53.5% (active),-56.1% (active),-70.5% (active),-79.7% (active),-87.4% (active),22.9%,-59.6% (active),-31.8% (active),46.3%,-77.7% (active)
NS(=O)(=O)c1ccc(Cn2c(SCC(=O)N/N=C/c3ccccc3O)nc3ccccc3c2=O)cc1,72.5%,36.6%,59%,30.1%,72.2%,38.2%,65.9%,54.3%,70.6%,42%
COc1ccc(C(C)=O)c(OC)c1,113%,118%,110%,102%,117%,111%,110%,103%,97.8%,108%
COc1ccc(C(=O)CSc2nc(-c3cc(OC)ccc3OC)cc(-c3ccc(Cl)cc3)c2C#N)cc1,65.9%,77.9%,-6.38% (active),33.2%,26.5%,59.2%,18.5%,30.5%,58%,48.6%
COc1cc2nc(-c3ccc(C(F)(F)F)cc3)cc(OCCN3CCCCC3)c2cc1OC,70.9%,53.4%,74.4%,54.1%,62.4%,75.8%,77.5%,74.4%,36.6%,-11.8% (active)
CCCCCCNC(=O)Oc1ccc(/C(=C(\C)c2ccccc2)c2ccc(OCCN3CCCCC3)cc2)cc1,82.8%,4.69% (active),34.2%,78.1%,47.6%,68.3%,35.4%,23.3%,-0.337% (active),-22.9% (active)
COc1cc(NC(C)CCCNC(=O)CCC(=O)NCCCNCCCCCCCCNCCCNC(=O)CCC(=O)NCCCC(C)Nc2cc(OC)cc3cccnc23)c2ncccc2c1 (stereo not given),66.7%,45.1%,40.2%,44%,67.9%,52.2%,85.5%,69%,36.3%,84.4%
O=S(=O)(NCCNc1nccc(-c2c(-c3cccc(F)c3)nc3sccn23)n1)c1ccc(Br)cc1,52.5%,38.7%,71.1%,69.7%,72.7%,53%,58.7%,76.4%,82%,52.3%
C=CC(=O)N[C@@H](/C=C/C(=O)OCC)Cc1ccc(-c2cc(Cl)cc(Cl)c2)cc1,16.9%,8.57% (active),4.14% (active),9.36% (active),-10.1% (active),32.1%,21.8%,56.8%,-2.68% (active),24.7%
COc1cc(C2C3CC4CCCC[C@H]4N3[C@@]3(C(=O)Nc4cc(Cl)ccc43)C2C(=O)c2nc3ccccc3[nH]2)cc(OC)c1OC (stereo not given in full),80.5%,40.5%,56.6%,76.8%,51.1%,67.3%,45.5%,70.1%,61.6%,52%
CC(=O)O[C@@H]1C2CCC3C(CC[C@@]4(C)C3CC[C@@H]4C(C)N(C)C)[C@@]2(C)CC[C@@H]1NC(=O)C=C(C)C (stereo not given in full),51.4%,2.24% (active),-59.4% (active),-10.3% (active),-51.5% (active),-23.4% (active),-15.3% (active),-52.7% (active),-40.9% (active),-44.4% (active)
COc1cccc(-c2ccc3c(c2)NC(=O)/C3=C\c2ccc[nH]2)c1,65.7%,12.4%,51.9%,53.4%,32.2%,80.8%,61.8%,45.4%,77%,39.2%
CCOC(=O)c1cc(C#N)n2ccc3ccccc3c12,103%,106%,104%,102%,98.9%,94.2%,96.5%,98.7%,104%,108%
COc1ccc(CNCCN2C(=O)c3ccc4c5c(ccc(c35)C2=O)C(=O)N(CCNCc2ccc(OC)c(OC)c2OC)C4=O)c(OC)c1OC,-41.7% (active),-10.8% (active),-73% (active),-8.31% (active),-32.3% (active),-2.06% (active),-44.8% (active),-47.7% (active),-85.1% (active),-58.3% (active)
C=C1C(=O)O[C@H]2[C@H]1CC/C(COC(=O)NCc1c[nH]c3ccc(Br)cc13)=C\CC[C@@]1(C)O[C@@H]21,-88.6% (active),0.98% (active),-45.4% (active),-52.7% (active),-87.7% (active),3.85% (active),60.9%,-36.9% (active),-39.6% (active),-40.8% (active)
COc1ccc(C/C(=C(\C)c2ccc(OCCN3CCCC3)cc2)c2ccc(OCCN3CCCC3)cc2)cc1,70%,-64.1% (active),47.1%,17.8%,55.7%,69.9%,34.2%,29.9%,63.9%,-64.8% (active)
CCCCCOc1ccc(/C=N/Nc2cc(C)nc3ccc(Cl)cc23)cc1,5.9% (active),-33% (active),-63.8% (active),-77.3% (active),-85.5% (active),72%,-86% (active),-78.2% (active),99.2%,-15.4% (active)
Cc1cc2nc3c4cc([N+](=O)[O-])ccc4n(CCN(C)C)c3nc2cc1C,8.55% (active),0.995% (active),-40.1% (active),-1.27% (active),-50.6% (active),-0.874% (active),0.581% (active),-14.5% (active),-1.98% (active),-27.3% (active)
